Our source for the Potency and activity change, negative = inhibition values is PubChem BioAssay (Tox21).

Records with an inconclusive call do not appear. Where a call stands in place of a potency, no number is given. Values without a mark were called inactive. Calls of active or inactive are those of the source. The call rests on the fitted dose curve; in most records, active means well fitted inhibition curve with a large enough effect in the repeat runs; inconclusive means weak or mixed curves; inactive means no such curve, though single readings can be large or run the other way.
Potency means the concentration at half of the fitted maximal effect.

Cytochrome P450 2C9 (Homo sapiens), sequence (P11712 whole entry, looked up): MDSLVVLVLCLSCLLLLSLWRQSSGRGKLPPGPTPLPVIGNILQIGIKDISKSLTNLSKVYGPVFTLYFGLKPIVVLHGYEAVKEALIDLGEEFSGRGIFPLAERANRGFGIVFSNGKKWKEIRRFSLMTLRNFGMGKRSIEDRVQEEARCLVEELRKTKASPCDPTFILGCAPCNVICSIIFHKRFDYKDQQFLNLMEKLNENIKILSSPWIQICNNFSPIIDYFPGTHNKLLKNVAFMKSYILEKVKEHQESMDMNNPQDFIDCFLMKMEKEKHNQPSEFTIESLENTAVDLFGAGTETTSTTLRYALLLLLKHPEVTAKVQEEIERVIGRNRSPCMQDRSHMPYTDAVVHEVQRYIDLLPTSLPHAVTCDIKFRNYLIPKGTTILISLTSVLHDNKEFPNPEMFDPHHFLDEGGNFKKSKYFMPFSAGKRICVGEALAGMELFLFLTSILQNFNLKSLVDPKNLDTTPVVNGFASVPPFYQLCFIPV

The target of the test is Cytochrome P450 2C9 (Homo sapiens) (UniProt P11712). As to the kind of experiment: Cytochrome P450 Family 2 Subfamily C Member 9 (CYP2C9) small molecule antagonists: luciferase reporter qHTS assay (AID 1671198). Further: nearly all actives have a fitted effect of over 50% in size. The note with it: P450-Glo CYP2C9 enzyme assay, luciferin luminescence; series mostly up to 115 µM. The gist of the method:
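P450-Glo proluciferin substrate with CYP2C9 enzyme; 10 min RT preincubation, then NADPH regeneration 1 h at 37C; luciferin detection reagent 20 min RT, luminescence in relative luminescence units.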
As for `CO[C@]12C[C@@H](COC(=O)c3cncc(Br)c3)CN(C)[C@@H]1Cc1cn(C)c3cccc2c13`, the Potency entry was “inactive”. On the same count and under the same terms, the result for `COC(=O)c1c(Cl)c(Cl)c(C(=O)OC)c(Cl)c1Cl` reads “inactive”. The same measure, in the same setting: the result for `N=C(N)c1ccccc1` reads “inactive”. On the same count and under the same terms, the result for `CCOC(C)(C)C` reads “inactive”; that for `C[C@H](NC(CCc1ccccc1)C(=O)O)C(=O)N1CCC[C@H]1C(=O)O` (some centres undefined), “inactive”; that for `CC1=CC(C)C(C=O)CC1` (centres undefined), “inactive”. For the molecule `CCOc1ccc(C(=O)OCCN(CC)CC)cc1`, the Potency entry was “inactive”. For the molecule `NS(=O)(=O)c1cc2c(cc1Cl)NC(C1CC3C=CC1C3)NS2(=O)=O` (centres undefined), the Potency is 12.3 µM (active). Same read-out and setting: the result for `NC(=O)Nc1ccccc1` reads “inactive”. On the same count and under the same terms, the result for `CC1(C)CO[C@@H](CC(=O)O)CN1` reads “inactive”; that for `O=c1n(CCO)c(=O)n(CCO)c(=O)n1CCO`, “inactive”.

Consider `O=C(CCCN1CCC(O)(c2cccc(C(F)(F)F)c2)CC1)c1ccc(F)cc1`, for which the Potency entry was “inactive”. On the same count and under the same terms, the result for `O=C1NC(=O)[C@@]2(CCOc3ccc(F)cc32)N1` reads “inactive”; that for `CC(C)c1cc2c(cc1S(=O)(=O)O)[C@@]1(C)CCC[C@@](C)(C(=O)O)[C@@H]1CC2`, “inactive”; that for `C[N+](C)(C)CCCCCC[N+](C)(C)C`, “inactive”. Same read-out and setting: the result for `C1CN(CCOCCN2CCOCC2)CCO1` reads “inactive”; that for `OCCOc1ccc(OCCO)cc1`, “inactive”. `NCCCNCCSP(=O)(O)O`: the activity change, negative = inhibition is 10.3% [at 10.5 µM]. Regarding `CCCCCSCCCCC`, the Potency entry was “inactive”. Same read-out and setting: the result for `CC1(C)C(O)C(C)(C)C1O` (centres undefined) reads “inactive”; that for `CCCN(CCC)CCc1cccc2c1CC(=O)N2`, “inactive”; that for `Cn1c(N)c(N=O)c(=O)n(C)c1=O`, “inactive”.

On to `CCCCCOC(=O)CCCCC`, for which the Potency entry was “inactive”. Still for that read-out and setting: the result for `CCOC(=O)c1cccc(N)c1` reads “inactive”. The same measure, in the same setting: the result for `CN1CCCC1` reads “inactive”; that for `CCCCCCOC(=O)CCCCC(=O)OCCCCCC`, 31.7 µM (active). The same measure, in the same setting: the result for `O=C(O)CCCl` reads “inactive”; that for `O=C1OC(=O)C2CCCCC12` (centres undefined), “inactive”; that for `NC(=O)c1cn(Cc2c(F)cccc2F)nn1`, “inactive”.

For the molecule `O=Cc1cccc([N+](=O)[O-])c1`, the Potency entry is “inactive”. On the same count and under the same terms, the result for `CO/N=C(/C(=O)N[C@@H]1C(=O)N2C(C(=O)OCOC(=O)C(C)(C)C)=C(C)CS[C@H]12)c1csc(N)n1` reads 11 µM (active). The same measure, in the same setting: the result for `NC(=O)COCCN1CCN(C(c2ccccc2)c2ccc(Cl)cc2)CC1` (centres undefined) reads “inactive”.

For the molecule `C=CCCCCCCCCC=O`, the Potency is 31.7 µM (active).

Take `NC(=O)c1ccc(N)cc1`: the Potency entry was “inactive”.
